Tgondii IFNg: T. gondii growth inhibition under IFN-gamma; activity change, negative = inhibition, % (concentration not given with the values); AID 1259416; Toxoplasma gondii growth in IFN-gamma-treated host cells; active compounds read low; 69,000 tested, 3.8% active; in the data active = activity change below about -70%, passing the limit was not always enough;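 also: host cells are HeLa cells infected with Toxoplasma gondii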
The depositor's hits bear a star; i = inactive; ! = repeats disagree. This is one part of a sample in which hits are shown more often than they occur.

SMILES	Tgondii IFNg
Cc1ccc(S(=O)(=O)Nc2ccc3c(c2)C(=O)N([C@@H](C)CO)C[C@@H](C)[C@H](CN(C)S(=O)(=O)c2cccs2)OCCCC[C@H](C)O3)cc1	-59
Cc1ccc(CNC(=O)c2ccc(-c3nc(CN4CCc5ccccc54)c(C)o3)cc2)o1	143
COc1cc(NCC(c2cccnc2)N2CCOCC2)ncn1 (centres undefined)	-8
CC(=O)N1CCC(C(=O)NCc2ccccc2)(N(C(=O)c2ccc(Br)cc2)c2ccc(C)cc2)CC1	63
Cc1occc1C(=O)N1CCC2(CCC(=O)N2Cc2cccnc2)CC1	-11
C[C@@H]1CN([C@@H](C)CO)C(=O)CCCn2nncc2CO[C@H]1CN(C)C(=O)c1cc(-c2ccccc2)on1	93
COc1ccc(C(=O)Nc2ccc(-c3nc(-c4ccccc4)co3)cc2)cc1OC	8
O=C(Cn1ncc2c(N3CCCCC3)ncnc21)NC1CCN(Cc2ccccc2)CC1	-7
CSc1sc(-c2ccn[nH]2)c(-c2ccccc2)c1C#N	-85*
CN1CC(=O)N(c2ccsc2)CC12CCN(C(=O)Nc1ccccc1F)C2 (centres undefined)	-101*
CO[C@H]1CN(C(=O)c2ccc(-c3nnn(C)n3)cc2)CC[C@H]1N	-2
COc1ccccc1CNC(=O)CN1CCC(O)(c2ccccc2C)C1 (centres undefined)	4
COCCN1CCN(C(=O)Cc2ccsc2)Cc2ccc(C)nc21	-2
CC(=O)Nc1ccc(Cl)c(C(=O)NCCc2c[nH]c3ccccc23)c1	-32
CCC(=O)Nc1cccc(C(=O)N2CCC[C@H]2CO)c1	5
O=C(Nc1ccc(OC(F)(F)F)cc1)c1c(O)c2ccccc2[nH]c1=O	10
COc1ccc(S(=O)(=O)N(C)C[C@H]2OCCCC[C@H](C)Oc3ccc(NC(=O)Cc4ccccc4)cc3C(=O)N([C@H](C)CO)C[C@@H]2C)cc1	-84*
Cc1nc(-c2cn(C(C)C)c3ncccc23)sc1C(=O)N1CCCC(C)C1 (centres undefined)	-117*
Cc1oc(-c2ccccc2)nc1CNS(=O)(=O)c1ccc(C(C)C)cc1	-62
Cc1cc(C)cc(NC(=O)N2CCN(Cc3nc(-c4cccc(Cl)c4)oc3C)CC2)c1	-1
Cc1nc(-c2cc(C(=O)NCCN(C)C)c3ccccn23)cn1-c1nccs1	21
COc1cc(C2N3CCCN2CC3)ccc1OCc1ccccc1 (centres undefined)	162
Cc1nn(CC(C)C)cc1S(=O)(=O)NCc1noc(-c2ccc(Cl)cc2)n1	-20
CCn1c(C2CCCN(Cc3cccn3-c3ccccn3)C2)n[nH]c1=O (centres undefined)	13
CCC(C)(C)n1nnnc1C(c1cccs1)N1CCc2ccccc2C1 (centres undefined)	5
SMILES	Tgondii IFNg
CC1=C(C(=O)N2CCc3ccccc3C2)C(c2nc[nH]c2C)NC(=O)N1 (centres undefined)	92
Cc1ccc(SCCCN(C)Cc2cc3n(n2)CCCNC3)cc1	-45
CC(=O)N1CCN(C(C)C)C(c2nnc3ccc(C(=O)N4CCCC4)cn23)C1 (centres undefined)	-35
Cc1nn(-c2ccccc2)c(C)c1C(N)=O	175
CC(C)(C)c1nc(SCc2nc(-c3cccc(-n4cccc4)c3)no2)n[nH]1	-81*
Cc1cccc(C2c3[nH]c4ccccc4c3CCN2C(=O)c2ccccc2)c1 (centres undefined)	135
COc1cc(-c2nc(Nc3ccc(C)cc3)c3ccccc3n2)cc(OC)c1OC	-93*
O=c1[nH]c(NCCO)nc2sc3c(c12)CCCC3	9
O=c1c(O)cccc2cc(O)c(O)c(O)c12	12
CN1C(=O)CCc2cc(NS(=O)(=O)c3ccc(Br)cc3)ccc21	-95*
COc1cccc(C(=O)N2CCC3(CC2)OC(C(N)=O)Cn2ccnc23)c1 (centres undefined)	-1
C[C@@H]1CCCCO[C@@H](CN(C)C(=O)c2ccncc2)[C@@H](C)CN([C@H](C)CO)C(=O)c2cc(NS(=O)(=O)c3cccs3)ccc2O1	12
CN1CC2(CCN(C(=O)c3cc(C4CC4)[nH]n3)C2)OC1=O (centres undefined)	3
O=C1CSc2ccc(C(F)(F)F)cc2N1Cc1ccc(Cl)cc1Cl	-67
CCN1C(=O)N(Cc2cccc(OC)c2)C(=O)C12CCN(CC1CC=CCC1)CC2 (centres undefined)	-12
COc1cccc(-n2c(=O)c(C(=O)Nc3cccc(C)c3)c(O)c3cccnc32)c1	47
Cc1cccc(CN2CCN(Cc3ccc4cccc(F)c4n3)CC2)c1	4
c1ccc(-c2[nH]cnc2-c2cccc(-n3cccn3)c2)cc1	-95*
COc1cc(OC)cc(-c2nc(N)c3c(C)c(-c4ccc(OC)c(OC)c4)sc3n2)c1	-65
O=C(Nc1ccc(Cl)cc1)c1cnc(NC2CCCCC2)cc1C(F)(F)F	-110*
Cc1c(CN(C)c2ccc(-c3nccn3C)nn2)[nH]c2ccccc12	-96*
Nc1ccc(-c2ccc(C3CCCN3C(=O)COCCN3CCCC3=O)nc2)cn1 (centres undefined)	3
CCn1c(CC2CCNCC2)nn(Cc2cccc(-n3cccn3)c2)c1=O	12
CC(C)(C(N)=O)c1ccc(-c2cc(N)nc3[nH]ccc23)cc1	19
c1cncc(CNc2nnc(-c3ccsc3)c(-c3ccsc3)n2)c1	-28
SMILES	Tgondii IFNg
CCN1c2cc(C)ccc2-n2cccc2C12CCN(C(=O)Nc1cc(Cl)ccc1OC)CC2	-116*
CN(Cc1cccc(Cl)c1)c1nc(-c2cccnc2)nc2c1cnn2C	-82*
c1ccc(-n2ncnc2-c2csc(-c3ccncc3)n2)cc1	-93*
O=C(N(c1ccccc1)c1ccc(F)cc1)C12CC3CC(CC(C3)C1)C2	-83*
CC(C)Oc1ccc(C2NC(=O)c3ccccc3O2)cc1 (centres undefined)	-98*
Cc1ccc(CCNC(=O)c2nc(N3CCOCC3)c3ccccc3n2)cc1	-84*
C[C@@H]1CCCCO[C@@H](CN(C)Cc2ccncc2)[C@@H](C)CN([C@@H](C)CO)C(=O)c2cc(NS(=O)(=O)c3ccc(Cl)cc3)ccc2O1	50
O=C(NC1CCCC1)C(c1cccs1)N(Cc1ccccc1)C(=O)Cc1cccs1 (centres undefined)	-18
COc1ccc(NC(=O)N(C)C[C@@H]2OCc3cnnn3CCCC(=O)N([C@H](C)CO)C[C@@H]2C)c(OC)c1	i
COc1cccc(-c2nc(Cn3nnc(C(=O)Nc4cc(C)cc(C)c4)c3C)c(C)o2)c1OC	-105*
Cc1c(-c2ccccc2)n[nH]c1C(=O)N1CCC(c2ccccc2C(=O)O)C1 (centres undefined)	-6
Cc1nc(CN2CCOCC23CCN(CC(C)O)CC3)cs1 (centres undefined)	5
COc1ccc(-c2nc(Cn3ccn4nc(-c5ccc(C)c(C)c5)cc4c3=O)c(C)o2)cc1	-20
CN1CCC2(C=C(C(=O)N(C)C)c3ccccc32)CC1	-1
Cn1cnc2c(N3CCOCC3)nc(C3CCN(CC4CC4)CC3)cc21	6
FC(F)(F)CCc1ccnc(NCc2cccnc2)n1	3
Cc1ccc(Nc2nc(C(=O)Nc3cc(C)cc(C)c3)nc3ccccc23)cc1	-7
CCc1ccc(NC(=O)C(=O)NCCc2csc(-c3ccc(C)cc3)n2)cc1	484
COc1ccc2c(c1)OCC(Cc1ccc(O)c(OC)c1)C2=O (centres undefined)	2
CC(=O)CCc1c(C)c2cccc(C)c2[nH]c1=O	25
COc1ccc(C(=O)NCCc2csc(-c3cccc(F)c3)n2)cc1OC	32
Cc1ccc(CNC(=O)CN2C(=O)CCc3cc(Br)ccc32)cc1	-57
COc1ccccc1OCc1cc(C(=O)N(C)C2CCOCC2)n[nH]1	0

From PubChem BioAssay
